We go through 44 compounds from PubChem BioAssay AID652054 (National Center for Advancing Translational Sciences (NCATS), 2013).

The campaign covered roughly 360,000 compounds. About 9,100 (2.5%) were called active. Inconclusive results (about 4%) are left out. No stated cut-off is given here; in the data, active means max response below about -50%; inconclusive means no clear call, values can overlap the other calls; inactive means above that. Shown is part of a subset that was picked to be rich in actives.
On the % scale 0 is the no-effect control and ±100 the full control effect.

The target of the assay is D(3) dopamine receptor (Homo sapiens) (UniProt P35462). The assay is described as follows: qHTS of D3 Dopamine Receptor Antagonist: qHTS. Conditions: D3R cells, DiscoveRx beta-arrestin luminescence, antagonist mode; hits give low values. The gist of the method: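 Cells plated overnight at 1500 cells/well, then exposed to library compounds with dopamine controls for 90 minutes at 37 degrees C. DiscoveRx reagent added for 30–60 minutes at room temperature; luminescence read, quantitative HTS format.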
Sequence of D(3) dopamine receptor (Homo sapiens) (P35462 whole entry, looked up): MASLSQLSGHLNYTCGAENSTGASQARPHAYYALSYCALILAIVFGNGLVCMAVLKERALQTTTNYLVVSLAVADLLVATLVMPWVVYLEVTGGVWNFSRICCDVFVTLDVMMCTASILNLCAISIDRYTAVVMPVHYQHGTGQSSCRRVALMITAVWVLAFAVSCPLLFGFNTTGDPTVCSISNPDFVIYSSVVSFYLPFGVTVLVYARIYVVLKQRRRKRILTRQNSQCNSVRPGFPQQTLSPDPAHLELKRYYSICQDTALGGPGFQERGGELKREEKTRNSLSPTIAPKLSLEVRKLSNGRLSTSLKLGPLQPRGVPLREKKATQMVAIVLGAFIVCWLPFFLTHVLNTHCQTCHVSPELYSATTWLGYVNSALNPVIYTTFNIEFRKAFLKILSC
On the technique in general: qHTS replaces the single test concentration by a dilution series.
As to `CCCc1nc2c3ccccc3ccn2c1Cc1ccccc1C(F)(F)F`, the max response, negative = inhibition was -26.6% (inactive).
As for `CCOC(=O)NCc1ccc2c(c1)OCO2`, the figure is -52.8% (active); as for `CCc1nc(NCCO)c(C#N)c2c1CCCC2`, -13.6% (inactive); as for `OC[C@@H]1CN(Cc2ccc(Cl)cc2)C[C@H](n2cnc3c(NCc4ccncc4)ncnc32)O1`, 17.2% (inactive).
As for `Cc1ccccc1C(OCC(O)CN1CCCCC1CCO)c1ccccc1` (centres undefined), the figure is -53.3% (active); as for `COC(=O)c1ccc2nc(C3CCCCC3)c(Cc3cccc(F)c3)n2c1`, 10.5% (inactive).
`Cc1ccc(NC(=O)Cn2sc3ccccc3c2=O)cc1`: the max response, negative = inhibition is -0.282% (inactive).
With `CC(C)(C)N1C(=O)[C@H]2[C@@H](c3ccc(Br)cc3)N3C(=O)N(c4cccc(Cl)c4)C(=O)[C@@]3(C)[C@H]2C1=O`, the max response, negative = inhibition is -1.37% (inactive).
In the case of `OCC1OC(n2cnc3c(N4CCCC4)ncnc32)C(O)C1O` (centres undefined), the max response, negative = inhibition was 10.4% (inactive).
Take `Cn1c(C(=O)NCCN2CCc3ccccc3C2)cc2c(=O)[nH]c3ccccc3c21`: the max response, negative = inhibition is -59.2% (active).
With `O=C(CSc1ncn[nH]1)Nc1ccc(Br)cc1Br`, the max response, negative = inhibition is -17.2% (inactive).
As for `CCN(CC)CCN(C(=O)c1cccc([N+](=O)[O-])c1)c1nc2ccc(OC)cc2s1`, the figure is 8.97% (inactive); as for `COc1ccc(C(NC(=O)C2CCN(CCCc3ccccc3)CC2)c2cccs2)cc1` (centres undefined), -15.9% (inactive); as for `CCc1ccc2c(c1)C1(NN=C(c3ccccc3)S1)C(=O)N2` (centres undefined), -60.6% (active).
As for `COC(=O)c1ccc2nc(-c3cccc(Br)c3)c(Cc3ccccc3C(F)(F)F)n2c1`, the figure is 0% (inactive).
With `O=C(NCCNc1ccc([N+](=O)[O-])cc1Cl)c1ccccc1F`, the max response, negative = inhibition was -0.899% (inactive).
As for `COc1ccc(OC)c(NC(=O)CCN2CCC(C)CC2)c1`, the max response, negative = inhibition is -50.8% (active).
To `CC(=O)Nc1cccc(-c2ccnc3c2CC(C)(C(=O)NCc2ccco2)O3)c1` (centres undefined) belongs -21.1% (inactive).
To `COc1cccc(C(NC(C)=O)c2nc(-c3cnc4ccccc4c3)cs2)c1` (centres undefined) belongs 11.3% (inactive); to `COc1nc(NC2CCCCC2)nc(N2CCCCCC2)n1`, -62.8% (active); to `COC(=O)C[C@@H]1C=C[C@@H](NC(=O)c2ccc3c(c2)OCO3)[C@@H](CO)O1`, -7.72% (inactive).
As for `CC(C)Nc1ncnc2c1ncn2[C@H]1CN(Cc2ccncc2)C[C@@H](CO)O1`, the max response, negative = inhibition is 4.5% (inactive).
As for `Cc1cccc(OCC(O)CN2CCN(S(=O)(=O)c3ccc(C)cc3C)CC2)c1` (centres undefined), the figure is -9.79% (inactive); as for `CCOP(=O)(OCC)C(Cc1ccccc1)N=C(c1ccccc1)c1ccccc1` (centres undefined), -6.96% (inactive).
As for `CC1(C(=O)NCc2ccccc2)CSCC(=O)N1CCCn1ccnc1` (centres undefined), the max response, negative = inhibition is 11.4% (inactive).
On to `CC(=O)N1Cc2cc(C(=O)NCc3cccc(F)c3)nc(-c3cccc(C4=CCCCC4)c3)c2[C@H]1CCO`, for which the max response, negative = inhibition was 40.6% (inactive).
As for `COc1ccc(S(=O)(=O)N(C)C)cc1NC(=O)COC(=O)c1n[nH]c2ccccc12`, the figure is 16% (inactive); as for `O=C(Nc1ccc(F)cc1)Nc1nnc([C@H]2C[C@H](O)[C@@H](CO)O2)s1`, 16.1% (inactive); as for `Cc1ccc(OCC(O)CN2CCN(CC(O)COc3ccc(C)cc3Cl)CC2)c(Cl)c1` (centres undefined), -59.6% (active).
As for `COc1ccc(CCNC(=O)CN(c2ccccc2)S(=O)(=O)c2ccccc2)cc1`, the figure is -3.43% (inactive); as for `Cc1ccc(-c2ccc(C3=CC(=O)CC(C)(C)C3=O)cc2)cc1`, 4.58% (inactive).
As for `O=[N+]([O-])c1ccc(CN2CC(N3CCC(c4ccccc4)CC3)CS2(=O)=O)cc1` (centres undefined), the figure is -23.6% (inactive); as for `CC(=O)Nc1cc(-c2ccccc2N(C)C)cn2c(-c3ccc(F)c(Cl)c3)cnc12`, -55.6% (active).
`Cc1ccc([C@H]2N[C@]3(CCCN(CC4CCCCC4)C3=O)[C@H]3C(=O)N(Cc4ccccc4)C(=O)[C@@H]23)cc1`: the max response, negative = inhibition was 0.653% (inactive).
To `CC1CC(C)CN(CCOc2cccc3ccccc23)C1` (centres undefined) belongs -86.3% (active); to `CC1CCN(CCC(=O)Nc2ccccc2)CC1`, -0.851% (inactive); to `COCCNc1ncnc2c1ncn2[C@H]1CN(CCN2CCOCC2)C[C@@H](CO)O1`, -14.7% (inactive).
As for `CN1C(=O)/C(=N/OC(=O)c2ccccc2Br)c2ccccc21`, the figure is 0.409% (inactive); as for `COc1ccc(/C=N/NC(=O)CNC(=O)c2ccc(S(=O)(=O)N3CCCC3)cc2)c(OC)c1`, -0.269% (inactive); as for `Cc1cccc(N2C(=O)CC(SC(N)=Nc3ccccc3)C2=O)c1` (centres undefined), -1.29% (inactive).
Turning to `CC1CN(C(=O)CCC(=O)NC2CCN(Cc3ccccc3)CC2)c2ccccc2O1` (centres undefined), the max response, negative = inhibition is -13.6% (inactive).
As for `Cc1cn([C@H]2C[C@H](O)[C@@H](/C=C/C(=O)NCCCc3ccccc3)O2)c(=O)[nH]c1=O`, the figure is 0% (inactive); as for `O=C(NC(=S)N1CCc2ccccc21)c1ccco1`, -1.16% (inactive).
Take `O=C(NCc1nnnn1-c1ccc(Cl)cc1)c1ccc2c(c1)OCO2`: the max response, negative = inhibition is -11.2% (inactive).
